Screening results: PubChem, National Center for Advancing Translational Sciences (NCATS)
Pf growth 96h = P. falciparum growth inhibition at 96 hour, primary screen for plastid delayed-death inhibitors | P. falciparum luciferase reporter growth, 96 h | Potency, µM (highest dose often 28.7 µM), for the others: at the highest dose activity change, negative = inhibition, actives largely listed as inhibitors | 6.9% of 320,000 active; also: potency is read from the fitted curve at half-maximal effect; % is scaled to controls: 0 for no effect and ±100 for the full control effect
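Compounds incubated with erythrocytes infected by luciferase-expressing P. falciparum (2% hematocrit, 0.05% parasitemia final) for 96 hours, 37 C in 5% CO2. Growth inhibition scored as decreased luciferase luminescence.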
Pf growth 48h = P. falciparum growth inhibition at 48 hours (one generation); 5.9% of 310,000 active; AID 504832; Potency, µM (highest dose often 28.7 µM), for the others: top-dose activity change, negative = inhibition, actives largely listed as inhibitors; P. falciparum luciferase growth in erythrocytes, 48 h; also: potency is read from the fitted curve at half-maximal effect; % is scaled to controls: 0 for no effect and ±100 for the full control effect
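Firefly luciferase activity from engineered P. falciparum reports growth; inhibitors lower the luminescent signal. Cultures contained 2% hematocrit erythrocytes at 0.1% final parasitemia.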
SARS PLP yeast = inhibitors of SARS-CoV papain-like protease in yeast. AID 485353. Potency, µM (top dose mostly 32.9 µM), for inactives: top-dose activity, positive = growth rescue, most hits filed as activators. S. cerevisiae expressing SARS-CoV PLpro, growth rescue. 0.19% of 330,000 active; calls by dose curve; also: potency is read from the fitted curve at half-maximal effect; 0% is about no effect; nearly all actives have a fitted effect of over 55% in size
Cycloheximide cs = counter-screen for Shiga toxin inhibitors: cycloheximide protein synthesis inhibition | 12% of 300,000 active | max response, % | cell reporter, cycloheximide protein synthesis inhibition counterscreen | AID 2314; in the data active = max response mostly above about 13%, no sharp cut-off; inactive = mostly below about 14%; also: read at 38.3 µM for the half of the compounds with a filed dose; 0% is about no effect
Shiga toxin inh = inhibitors of Shiga toxin in Vero cells; 9.2% of 290,000 active; Vero cells, Shiga toxin protein synthesis inhibition reporter; inhibition, % at 38.7 µM; in the data active = inhibition mostly above about 28%, no sharp cut-off; inactive = mostly below about 43%; also: 0% is about no effect
AMA1 RON2 block = AMA1-RON2 (P. falciparum) interaction inhibition; AlphaScreen AMA1-biotinylated RON2 peptide binding; Potency, µM (highest dose often 58.2 µM), inactives show at the top dose activity change, negative = inhibition, actives largely listed as inhibitors; 0.2% of 360,000 active; AID 720542;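 also: potency is read from the fitted curve at half-maximal effect; 0% = vehicle wells and -100% = peptide control; nearly all actives have a fitted effect of over 45% in size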
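AMA1 (3D7) with his tag at 25 nM final met compounds first, then biotinylated RON2 peptide at 25 nM; detection used donor plus acceptor beads, 10 µg/mL apiece, read by AlphaScreen after 30 min at room temperature.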
* marks the source's active call; other numbers are inactive results; u = inconclusive; x = no result shown; [ ] = dose if it differs, or a comment. An excerpt weighted towards active compounds, which were near 19% of everything screened. Unless noted, calls follow the shape of the dose curve; as a rule, active = well fitted curve in the direction sought with a large enough effect; inconclusive = small, poorly fitted or top-dose-only effect, or another doubt; inactive = no such curve, though single readings can be large; an effect the other way counts as inactive or inconclusive.

SMILES	Pf growth 96h	Pf growth 48h	SARS PLP yeast	Cycloheximide cs	Shiga toxin inh	AMA1 RON2 block
CCOc1ccc(C(=O)NCC(=O)NCC(c2ccco2)N2CCCCC2)cc1 (stereo not drawn)	49%	19%	0%	x	x	5%[11.6 µM]
Cc1ccc(-c2ccc([C@H]3[C@@H]4C=CCC[C@@]4(C)C(=O)N3Cc3ccccc3)c(F)c2)cc1	13µM*	u	-2%	1	-4	-19%
COC(=O)c1ccc([C@@H]2C[C@H]3CN(Cc4cccnc4)C(=O)[C@]34CCCN24)cc1	10µM*	u	0%	-3	-15	1%
CC(C)(C)c1ccc(C(=O)NCCOc2ccccc2F)cc1	u	39%	-1%	24	34*	5%
CC(C(=O)O)N1CCCCC1 (stereo not drawn)	0%	u	1%	0	-4	-3%
CCOC(=O)N1CCC(NC(=O)C2CCN(S(=O)(=O)N3CCC(C)CC3)CC2)CC1	12%	-4%	2%	1	19	-8%
Cc1ccsc1C1C=C(c2cccc(Br)c2)Nc2ncnn21 (stereo not drawn)	12µM*	0%	-1%	-4	-18	-1%
O=C(COc1coc(CN2CCN(c3ccccc3F)CC2)cc1=O)Nc1ccccc1	30%	15%	1%	x	x	-12%
CC1=CC2(C)NC(=O)C(C)C12 (stereo not drawn)	x	x	x	x	x	28%
CCCCOC(=O)Nc1ccc(S(=O)(=O)Nn2cnnc2)cc1	51%	10%	4%	-2	19	-1%
Fc1cccc(-c2csc(-c3ccno3)n2)c1	42%	10%	-1%	25*	38*	13%
CC(C)(C)OC(=O)N1CCN(C(=O)Nc2ccc3c(c2)OCCO3)CC1	50%	173%	1%	24*	26	1%
OC1(C#CCN2CCOCC2)CCCCC1	29%	5%	3%	-6	22	-2%
CCOc1ccccc1Nc1nc(-c2sc(NC(=O)c3ccco3)nc2C)cs1	2.3µM*	15µM*	-5%	14	27	5%
CC1(C)Cc2c(C#N)c(NC3CCCCC3)nc(-c3ccco3)c2CO1	9.3µM*	5.9µM*	-8%	2	5	x
O=c1[nH]c2ccccc2cc1CN(Cc1ccco1)S(=O)(=O)c1ccccc1	8%	-2%	-2%	-2	-3	-5%
O=C(NCc1ccccn1)Nc1ccc(Cl)c(Cl)c1	38%	20%	-8%	26*	55*	-8%
O=C(Nc1ccc2c(c1)CCC2)c1ccc(Br)o1	x	107%	-15%	44*	76*	-4%
O=c1[nH]c2cc3c(cc2cc1CN(Cc1cccs1)Cc1nnnn1Cc1ccco1)OCCO3	12µM*	u	12%	-4	12	-8%
CCCc1nc2sc3c(c2c(=O)n1NC(=O)c1ccco1)CC(C)(C)OC3	-28%	-15%	-9%	-3	-5	-2%
O=C1Nc2cc(C(=O)NCCCN3CCCC3)ccc2S/C1=C/c1ccccc1F	13µM*	u	-3%	5	-1	0%
Cn1cc(S(=O)(=O)NC[C@H]2O[C@@H](n3cnc4c(N)ncnc43)[C@H](O)[C@@H]2O)cn1	x	x	-2%	x	x	0%
COc1cc(/C=N/NC(=O)c2ccncc2)ccc1OCC(=O)Nc1ccccc1	0%	8%	-2%	30*	56*	33%
Cc1cc(C)nc(N2CCN(c3nc(-c4ccccc4)nc4c3oc3ccccc34)CC2)n1	x	x	x	x	x	-5%
Nc1c(-c2ccccc2)cnn1-c1ccccc1	304%	165%	-4%	44*	87*	-9%
SMILES	Pf growth 96h	Pf growth 48h	SARS PLP yeast	Cycloheximide cs	Shiga toxin inh	AMA1 RON2 block
Cc1nc(-c2ccc(NC(=O)Cc3ccccc3)cc2)cs1	-2%	72%	0%	43*	87*	5%
CC(=O)Nc1ccc(NC(=O)CN(c2cccc([N+](=O)[O-])c2)S(C)(=O)=O)cc1	174%	1%	0%	-1	-4	-10%
C=CCCCCCCCCC(=O)OC	-1%	-11%	x	x	x	x
O=C1OC(c2ccc(F)cc2)CC1CN1CCOCC1 (stereo not drawn)	x	x	x	x	x	-3%
Cn1c(SCC(=O)NC2CCCC2)nnc1-c1ccncc1	-12%	-9%	1%	-6	-17	9%
Cc1nc(N)sc1C(=O)OCC(C)C	22%	25%	-7%	11	-8	-10%
CCCC(=O)N/N=C1\CS(=O)(=O)N(C)c2ccsc21	17%	30%	3%	4	27	2%
Cc1noc(NS(=O)(=O)c2ccc(N/C=C/C(=O)c3ccncc3)cc2)c1C	x	1%	-2%	16	59	0%
Cc1ccc(C(=O)/C=C/c2ccccc2[N+](=O)[O-])cc1	68%	u	-2%	28*	39	-23%
Nn1c(SCC(=O)Nc2ccccc2)nnc1-c1cccnc1	9%	-12%	6%	15	17	-2%
Cc1cc(=O)oc(C)c1C(=O)Nc1cccc(F)c1	-6%	0%	0%	-3	-6	-10%
CCOc1ccc(Cn2c(C)nc([N+](=O)[O-])c2SCC(O)CCl)cc1[N+](=O)[O-] (stereo not drawn)	x	10µM*	-1%	-2	-9	1%
Cc1cccc(Nc2nnc(SCC3CCCCO3)s2)c1C (stereo not drawn)	12µM*	u	-14%	54*	66*	-15%
COc1ccc(C(=O)NCCc2cn3ccccc3n2)cc1	-17%	23%	3%	18	43*	-12%
COC(=O)c1c(N)[nH]c(C(=O)c2ccccc2)c1-c1ccccc1Br	x	x	x	x	x	28%
C/C(=N\NC(=O)c1cccc(N/N=C(\C)c2ccccc2)c1)c1ccccc1	-1%	u	22%	72*	144*	23%
CNc1cc(CSc2ccc(Cl)cc2)nc(C)n1	180%	173%	3%	47*	99*	0%
Cc1ccc(NC(=O)Cc2ccc3c(c2)OCCO3)cc1S(=O)(=O)N1CCCCC1	5.2µM*	171%	0%	12	-5	-4%
COc1ccc(CCNC(=O)c2ccc3ccccc3n2)cc1	39%	37%	-8%	52*	69*	8%
